Bioassay records: PubChem, National Center for Advancing Translational Sciences (NCATS)
A selection: hits, their analogues and other compounds. The true share with any hit is near 3.5%.
RE007 growth inh = qHTS Assay for Inhibitors of the HIV-1 protein Vpr; S. pombe RE007 Vpr strain, BacTiter-Glo ATP luminescence, 24 h; Potency, µM (doses to about 92.2 µM), hits mostly inhibitors; 360,000 compounds, 0.21% hits; active = well fitted falling curve with a large enough effect; inconclusive = small, poorly fitted or top-dose-only effect; inactive = no such curve, though single readings can be large or run the other way; note: nearly all actives have a fitted effect of over 50% in size
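Fission yeast strain RE007, carrying one chromosomally integrated HIV-1 vpr copy, was seeded at OD 0.01 in PMG+AL medium with 23 nL pinned compound. After 24 h at 30 °C and 99% humidity, viability was read by BacTiter-Glo luminescence.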
LmPK inh = qHTS Assay for Inhibitors of Leishmania Mexicana Pyruvate Kinase (LmPK); Potency, µM (series often up to 57.5 µM), usual class: inhibitors; 290,000 compounds, 0.37% hits; Q27686; purified LmPK, Kinase-Glo ATP luminescence, 1 h
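Purified LmPK (0.1 nM) converted ADP (0.1 mM) to ATP with PEP (0.5 mM) in imidazole buffer pH 7.2 with KCl and MgCl2, 1 h at room temperature. ATP was read by Kinase-Glo luminescence; data normalized to uninhibited and no-enzyme controls.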
TbPYK inhibitor = qHTS of Trypanosoma Brucei Inhibitors; pyruvate kinase (Trypanosoma brucei), Q57TT1; TbPYK enzyme, Kinase-Glo Plus ATP luminescence, 45 min; Potency, µM (series often up to 76.8 µM), hits mostly inhibitors; 410,000 compounds, 0.12% hits; note: nearly all actives have a fitted effect of over 50% in size
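Luminescence from Kinase-Glo Plus, added after a 45-minute room-temperature reaction, served as the end-point read-out. The enzyme and substrate were preincubated with compound before ADP (130 uM final) initiated turnover. Concentration-effect curves came from normalized qHTS data.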
Giardia FBPA inh = qHTS Assay for Inhibitors of Fructose-1,6-bisphosphate Aldolase from Giardia Lamblia. A8B2U2. 290,000 compounds, 0.71% hits. AID 2451, 2010. purified Giardia FBPA. Potency, µM (titrated, usually from 59.6 µM), hits mostly inhibitors; note: nearly all actives have a fitted effect of over 55% in size
Target sequence (A8B2U2 whole entry, looked up): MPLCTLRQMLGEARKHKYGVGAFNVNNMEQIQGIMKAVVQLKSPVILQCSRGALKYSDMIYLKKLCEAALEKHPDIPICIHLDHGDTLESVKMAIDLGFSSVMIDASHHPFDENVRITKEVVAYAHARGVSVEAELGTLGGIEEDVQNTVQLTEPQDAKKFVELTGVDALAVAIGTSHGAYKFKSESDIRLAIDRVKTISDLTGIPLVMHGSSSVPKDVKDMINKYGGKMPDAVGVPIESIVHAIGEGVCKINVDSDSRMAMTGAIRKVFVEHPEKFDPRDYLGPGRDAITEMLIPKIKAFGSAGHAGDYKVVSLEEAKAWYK
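Giardia FBPA (40 nM reagent) was preincubated 10 min at RT with compound (up to 57.5 uM final), then substrate plus GAPDH/TPI/NAD/arsenate coupling system with diaphorase/resazurin was added; resorufin fluorescence (525/598 nm) was read after 20 min.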
NS1 inh = qHTS Assay for Inhibitors of Influenza NS1 Protein Function; Potency, µM (series often up to 46.1 µM); 270,000 compounds, 0.4% hits; AID 2326, 2010; calls by dose curve; note: actives are rising curves; nearly all actives have a fitted effect of over 50% in size
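Read-out: OD600 growth recovery of NS1-expressing budding yeast. Cells grown overnight at 30C in -URA glucose medium, washed, resuspended and diluted 1:100 in 2% galactose assay medium, pH 6.0. Same strain lacking NS1 served as positive control.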
Sm TGR block = qHTS Assay for the Inhibitors of Schistosoma Mansoni Peroxiredoxins; Schistosoma mansoni thioredoxin glutathione reductase (TGR), Q962Y6; purified TGR, DTNB reduction, TNB absorbance 405 nm; Potency, µM (titrated, usually from 114 µM), usual class: inhibitors; 360,000 compounds, 3% hits; AID 485364, 2010; note: nearly all actives have a fitted effect of over 60% in size
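Kinetic colorimetric format: TGR-catalysed, NADPH-driven DTNB reduction monitored via TNB absorbance. Enzyme dispensed at 20 nM; compound exposure 15 min at room temperature before reaction start.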
Hits are given with their value; 0 = inactive; ? = inconclusive; - = no result given; [ ] = another dose, or the depositor's remark. Unless noted, calls come from the whole dose curve; as a rule, active = well fitted curve in the direction sought with a large enough effect; inconclusive = small, poorly fitted or top-dose-only effect, or another doubt; inactive = no such curve, though single readings can be large; an effect the other way counts as inactive or inconclusive.

SMILES	RE007 growth inh	LmPK inh	TbPYK inhibitor	Giardia FBPA inh	NS1 inh	Sm TGR block
CC(NC(=O)CCCn1c(=O)c2cccn2c2cccnc21)c1ccccc1 (stereo not drawn)	-	-	0	-	-	0
Cc1ccccc1C(=O)Nc1cccc(C(=O)OCc2cc(=O)n3nc(C4CC4)sc3n2)c1	-	-	0	-	-	0
CCOC(=O)/C=C/C(=O)Nc1nccs1	0	0	0	0	0	40µM
CCc1c(C)c(C#N)c2nc3ccccc3n2c1NCCOC	0	0	0	0	0	40µM
Cc1cccc(Cc2c(C)nc3nc(SCC(=O)NC4CCCCC4)nn3c2C)c1	-	-	0	-	-	0
CC1(C)CC(=O)C(C=NCCN2CCN(C(=O)NC34CC5CC(CC(C5)C3)C4)CC2)=C(O)C1	0	0	0	0	0	35µM
Cc1ccc(-c2nc(CS(=O)(=O)CC(=O)N3CCc4ccccc4C3)c(C)o2)cc1	0	0	0	0	0	25µM
CC(=O)c1cc(-c2ccccc2)n(CC(=O)N2CCN(C3CCCC3)CC2)c1C	0	0	0	0	0	40µM
Cc1cc(NS(=O)(=O)c2ccc(NC(=S)NC(=O)c3cccc(S(=O)(=O)N(C)C)c3)cc2)no1	0	0	0	0	0	35µM
COC(=O)[C@H](C)NC(=O)C/C=C\[C@@H](C)[C@@H](CO)OC	-	-	-	0[12.9 µM]	-	-
COc1cc(C(=O)NC(=S)Nc2ccc(Cl)c(C(=O)O)c2)cc(OC)c1OC	0	0	0	0	0	40µM
O=C(COC(=O)c1ccc([N+](=O)[O-])s1)Nc1ccccc1	?	0	0	0	0	?
Cc1cccc(Cc2c(C)nc3nc(SCC(=O)NCc4ccco4)nn3c2C)c1	0	0	0	0	?	35µM
CCOC(=O)c1ccc(N2C(=O)c3n[nH]c(-c4ccco4)c3C2c2ccc(OC)cc2OC)cc1 (stereo not drawn)	-	-	0	-	-	0
Cn1c(=O)n(C)c2cc3[nH]cnc3cc21	0	0	0	0	0	0
O=C1OC(c2ccc(Cl)cc2)=N/C1=C\C=C\c1ccco1	0	0	0	0	-	28µM
CN(C)C(=O)/N=N/C(=O)N(C)C	-	-	-	0	0	-
CCN(c1ccccc1)S(=O)(=O)c1ccc(OC)c(NC(=O)c2cc(Cl)ccn2)c1	0	-	0	-	-	45µM
Cc1nc2nc(SCC(=O)NCc3ccccc3)nn2c(C)c1Cc1ccccc1	-	-	0	-	-	0
C[C@@H]1O[C@H](O[C@@H]2[C@H](C)O[C@H](O[C@@H]3[C@H](C)O[C@H](O[C@H]4CC[C@]5(C)[C@@H](CC[C@@H]6[C@H]5C[C@@H](O)[C@]5(C)[C@@H](C7=CC(=O)OC7)CC[C@]65O)C4)C[C@@H]3O)C[C@@H]2O)C[C@H](O)[C@@H]1O	-	-	-	0	-	-
CC1C(=O)OC2C1CCC1(C)CCC(=O)C(C)C21 (stereo not drawn)	0	0	0	0	0	3.5µM
CN(C)c1ccc(/C=N\NC(=O)c2cnc3ccccc3c2)cc1	-	-	-	-	0	-
Cc1ccc(-c2nc3c(c(=O)[nH]c(=O)n3Cc3ccccc3)n2Cc2ccccc2)o1	0	0	0	0	-	17.8µM
O=C(Nc1nncs1)c1cccc(S(=O)(=O)N2CCc3ccccc32)c1	0	0	0	?	0	0
O=c1c2c3c(sc2n(Cc2ccc(F)cc2Cl)c(=O)n1-c1ccc(Cl)cc1)CCC3	-	-	0	-	-	0
SMILES	RE007 growth inh	LmPK inh	TbPYK inhibitor	Giardia FBPA inh	NS1 inh	Sm TGR block
CCCNC(=O)c1ccc(-c2nc(CS(=O)(=O)c3ccc(C)cc3)c(C)o2)cc1	-	-	0	-	-	40µM
CCOC(=O)c1cnn2c(C(F)(F)F)cc(-c3ccc(Br)cc3)nc12	-	-	0	-	-	40µM
O=C(CCCn1c(=O)c2cccn2c2cccnc21)Nc1ccccc1C(F)(F)F	-	-	0	-	-	0
O=C(NC1CC(=O)N(c2ccccc2)C1)c1ccc(S(=O)(=O)N2CCCC2)cc1 (stereo not drawn)	-	-	0	-	-	0
COc1cc(/C=C2\C(=O)NC(=O)N(c3ccccc3)C2=O)c([N+](=O)[O-])cc1OC	0	0	?	?	?	1.6µM
Cc1ccccc1NC(=S)NC(=O)/C=C/c1ccco1	0	0	0	0	0	6.3µM
O=C(O)c1[nH]c2ccccc2c1C(c1c(F)cccc1Cl)c1c(C(=O)O)[nH]c2ccccc12	0	0	0	?	?	0
CS(=O)(=O)NC1c2cccc3cccc(c23)C1Sc1nncn1/N=C/c1ccco1 (stereo not drawn)	0	0	0	0	0	50µM
COc1ccc(N2C(=O)CC(Nc3ccc(N4CCOCC4)cc3)C2=O)c(OC)c1 (stereo not drawn)	0	0	0	0	?	28µM
CCSc1nnc2ccc(-c3ccco3)nn12	0	0[11.5 µM]	0	0	-	35µM
Cc1ccc(C(=O)NC(=S)NCc2cccnc2)cc1C	0	0	0	0	-	50µM
O=C(NCC(c1ccco1)N1CCOCC1)c1cccc([N+](=O)[O-])c1 (stereo not drawn)	0	0	0	0	-	0
CCOC(=O)C1=C(c2ccccc2)OC(N)=C(C#N)C1c1ccc(Br)s1 (stereo not drawn)	0	0	0	0	0	40µM
O=C1N/C(=C/c2cccs2)C(=O)N1Cc1ccccc1F	0	0	0	0	0	0
COCCNc1oc(-c2ccco2)nc1S(=O)(=O)c1ccccc1	0	0	0	-	0	50µM
CC(=O)/C(=N/Nc1cccc(C)c1)N1CCOCC1	0	0	0	0	0	50µM
CCOC(=O)c1ccc(N=c2ssnc2Cl)cc1	?	0	35µM	?	-	0
CCCCCCSc1nc(O)c(C2OC(=O)c3c2ccc(OC)c3OC)c(=O)n1-c1ccccc1 (stereo not drawn)	0	0	0	0	?	13µM
COc1ccc([N+](=O)[O-])cc1NC(=O)C(C)OC(=O)/C=C/c1ccco1 (stereo not drawn)	-	0	0	0	0	50µM
Cc1ccc(/C=C/C(=O)NCc2ccc3c(c2)OCO3)o1	0	0	?	0	0	12.6µM
Cc1ccc(NC(=S)NC(C)(C)C)c([N+](=O)[O-])c1	0	0	0	0	0	0
CCOC(=O)c1ccc(NC(=O)C2=C(C)Nc3nc(SCc4ccc(Cl)cc4)nn3C2c2ccc(C)cc2)cc1 (stereo not drawn)	-	-	0	-	-	0
Cc1ccc(CN2C(=O)c3ccccc3Sc3ccc(C(=O)NCc4ccco4)cc32)cc1	-	-	0	-	-	0
CCOC(=O)CCCCC(=O)c1[nH]c(=O)[nH]c1Cn1cnc2ccccc21	0	0	0	0	0	16µM
Oc1c(Br)cc(Br)cc1Br	0	-	0	-	-	0
CC1CC(C)CN(c2cc(N(C)CCO)c([N+](=O)[O-])c3nonc23)C1 (stereo not drawn)	0	0	0	0	-	0
